Data published in PubChem BioAssay AID485281 (National Center for Advancing Translational Sciences (NCATS), 2010).
Among all 350,000 compounds or so, about 260 (0.074%) were called active. Another 8% or so got no clear call; they are omitted. Calls follow the shape of the dose curve; as a rule, active = well fitted inhibition curve with a large enough effect; inconclusive = small, poorly fitted or top-dose-only effect; inactive = no such curve, though single readings can be large or run the other way. Only a selection was taken, and actives are over-represented in it overall.
% is scaled to controls: 0 for no effect and ±100 for the full control effect; potency is read from the fitted curve at half-maximal effect.
Also: nearly all actives have a fitted effect of over 20% in size.

The molecules below were run against Ferritin light chain (Equus caballus) (UniProt P02791) (assay: qHTS Assay for Identification of Novel General Anesthetics). Conditions: apoferritin/1-aminoanthracene competitive binding, fluorescence; series mostly up to 77.5 µM; activity change, negative = displacement: at the top concentration.
Chain of Ferritin light chain (Equus caballus) (P02791 2-175 limits assumed): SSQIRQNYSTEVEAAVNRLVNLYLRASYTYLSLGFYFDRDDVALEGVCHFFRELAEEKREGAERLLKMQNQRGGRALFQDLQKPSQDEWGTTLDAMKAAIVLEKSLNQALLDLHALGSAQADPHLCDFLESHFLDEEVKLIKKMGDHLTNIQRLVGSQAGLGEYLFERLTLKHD
Source text: Source: NIH Chemical Genomics Center [NCGC]
Assay Submitter: Roderic Eckenhoff, University of Pennsylvania
Screening Center PI: Christopher P. Austin, NIH
Probe Development: NIH Chemical Genomics Center [NCGC]
Anesthetic development has remained a largely empirical process. There are growing concerns about the cognitive effects of known general anesthetics and acceleration of the onset of neurodegenerative disease. The compounds' toxicity and multiple specific binding targets in the mammalian brain [4] has made them less attractive as drug leads. In this assay, a GABAergic mimetic model system, apoferritin and a profluorescent 1-aminoanthracene ligand (1-AMA), was used to construct a competitive binding assay for identification of novel general anesthetics. The assay was validated for 1-AMA using other known anesthetics, such as isoflurane (CID:3763) and propofol (CID: 4943), [6].
[1] S.L. Bianchi, T. Tran, C. Liu, S. Lin, Y. Li, J.M. Keller, R.G. Eckenhoff, and M.F. Eckenhoff, Brain and behavior changes in 12-month-old Tg2576 and nontransgenic mice exposed to anesthetics. Neurobiol Aging 29 (2008) 1002-10.
[2] Z. Xie, Y. Dong, U. Maeda, R.D. Moir, W. Xia, D.J. Culley, G. Crosby, and R.E. Tanzi, The inhalation anesthetic isoflurane induces a vicious cycle of apoptosis and amyloid beta-protein accumulation. J Neurosci 27 (2007) 1247-54.
[3] P. Honegger, and J.M. Matthieu, Selective toxicity of the general anesthetic propofol for GABAergic neurons in rat brain cell cultures.
[4] M.F. Eckenhoff, K. Chan, and R.G. Eckenhoff, Multiple specific binding targets for inhaled anesthetics in the mammalian brain. J Pharmacol Exp Ther 300 (2002) 172-9.
[5] C.A. Butts, J. Xi, G. Brannigan, A.A. Saad, S.P. Venkatachalan, R.A. Pearce, M.L. Klein, R.G. Eckenhoff, and I.J. Dmochowski, Identification of a fluorescent general anesthetic, 1-aminoanthracene. Proc Natl Acad Sci U S A 106 (2009) 6501-6.
[6] W.A. Lea, J. Xi, A. Jadhav, L. Lu, C.P. Austin, A. Simeonov, and R.G. Eckenhoff, A high-throughput approach for identification of novel general anesthetics. PLoS One 4 (2009) e7150.
Three uL of reagents (free 1-AMA (50% saturated solution of 1-aminoanthracene
in PBS) in columns 3, 4 as negative control and 1-AMA/apoferritin mixture (10 uM horse-spleen apoferritin in 50% saturated 1-aminoanthracene in PBS) in columns 1, 2, 5-48) was dispensed into 1536-well Greiner black assay plates. Compounds (23 nL) were transferred via Kalypsys pintool equipped with 1,536-pin array (10 nL slotted pins, V&P Scientific, San Diego, CA). Titration of the positive control, propofol, were delivered via pin transfer from separate control plates to the 2nd column of each assay plate. The starting concentration of the control, dissolved in DMSO, was at 160 mM, followed by two-fold dilution points in duplicate, for a total of 16 concentrations. The plates were incubated for 10 min at room temperature, and then read on an EnVision HTS multilabel reader (Perkin-Elmer, Waltham, MA) (end point read, 3 min/plate) using Fura2 BFP excitation filter (380 nm, bandwidth 10 nm) and fluorescein emission filter (535 nm, bandwidth 25 nm) set. A LANCE/DELFIA dichroic mirror with a cutoff wavelength at 400 nm was used to maximize signal accuracy and strength. Vehicle-only plates, with DMSO being pin-transferred to the entire column 5-48 compound area, were inserted uniformly at the beginning and the end of each library in order to monitor for and record any shifts in the background. Activity was computed as the normalized fluorescence response relative to free 1-AMA and 1-AMA/apoferritin complex values. Concentration-effect relationships were derived by using curve fitting algorithms developed in-house (http://ncgc.nih.gov/pub/openhts/). A four parameter Hill equation was fitted to the concentration-response data by minimizing the residual error between the modeled and observed responses.
With `Cc1ccc(-c2nnc(SCC(=O)NCc3ccccc3)nc2-c2ccc(C)cc2)cc1` the “activity change, negative = displacement” value was -7.43% (inactive).
For `Cn1c(SCC(=O)N2CCCc3ccccc32)ncc(C(=O)Nc2ccc(F)cc2)c1=O`, the “activity change, negative = displacement” value was -15.9% (inactive).
For `CN(C(=O)CSc1nc2ccccc2n1Cc1ccccc1C#N)c1ccccc1`, the “activity change, negative = displacement” value was 78.3% (inactive).
For `CCOc1ccc(C(=O)/C=C/c2cn(CC(O)CN3CCCCCC3)c3ccccc23)cc1` (configuration not stated), the “activity change, negative = displacement” value was -7.92% (inactive).
With `Cc1ccc(-c2nc(SCc3ccc(Br)cc3)n3[nH]c(=O)cc3n2)cc1` the “activity change, negative = displacement” value was 2.21% (inactive).
`COc1ccc2[nH]c3c(c2c1)CCN(C(=O)CCC1CCCC1)C3c1ccc(F)cc1` (configuration not stated) was tested, and the “activity change, negative = displacement” value was 9.86% (inactive).
With `Cc1cccc(NC(=O)C2CCN(S(=O)(=O)c3c(C)noc3/C=C/c3ccco3)CC2)c1` the “activity change, negative = displacement” value was -8.73% (inactive).
In the case of `CCOC(=O)CN1C(C(=O)c2ccccc2)=C(OC(=O)C(C)(C)C)c2ccccc2S1(=O)=O`, the “activity change, negative = displacement” value is reported as -5.44% (inactive).
`COc1ccc(NC(=O)CSc2nccn2Cc2ccc3c(c2)OCO3)cc1` was tested, and the “activity change, negative = displacement” value was -10.6% (inactive).
In the case of `O=C1CCCc2cc(S(=O)(=O)N3CCCC(C(=O)NCc4ccccc4)C3)ccc2N1` (configuration not stated), the “activity change, negative = displacement” value is reported as -3.62% (inactive).
For `CCOC(=O)c1scc(-c2ccccc2)c1S(=O)(=O)Nc1ccccc1F`, the “activity change, negative = displacement” value was 57.3% (inactive).
In the case of `CCOc1ccc(CN2CCNC(=O)C2CC(=O)NCCCC2CCCC2)cc1` (configuration not stated), the Potency is reported as 31.6 µM (active).
For `COc1ccccc1N1CCN(CCCNC(=O)c2cnn(-c3ccccc3Cl)c2C2CCN(C(=O)OC(C)(C)C)CC2)CC1`, the “activity change, negative = displacement” value was -12.6% (inactive).
`COc1cc2nc(SCc3ccc(F)cc3)n3nc(CCn4c(C)nc5ccccc54)nc3c2cc1OC` was tested, and the “activity change, negative = displacement” value was 26.5% (inactive).
In the case of `Cc1ccc(CN2CCc3nc(N4CCN(C)CC4)ncc3C2)cc1`, the “activity change, negative = displacement” value is reported as 11.3% (inactive).
With `CCOC(=O)C1CCN(c2csc3ccc(C)cc3c2=O)CC1` the “activity change, negative = displacement” value was -6.57% (inactive).
With `COc1ccc(C2C(=O)N(C3CCCCC3)CC(=O)N2Cc2ccccc2Cl)cc1OC` (configuration not stated) the “activity change, negative = displacement” value was -5.68% (inactive).
`CCN(CCCNC(=O)c1ccc(Sc2ccc(C)cc2)c(NC(C)=O)c1)c1cccc(C)c1` was tested, and the “activity change, negative = displacement” value was 8.6% (inactive).
With `CCOC(=O)c1ccc(NC(=O)c2c(NCc3cccs3)sc3c2CCCC3)cc1` the “activity change, negative = displacement” value was 7.21% (inactive).
For `CCC(=O)N1CCc2cc(S(=O)(=O)NC(C(=O)NCCc3ccc(C)cc3)C(C)C)ccc21` (configuration not stated), the “activity change, negative = displacement” value was -8.37% (inactive).
For `CCOc1ccccc1C(=O)Nc1ccc2c(c1)N(C)C(=O)c1ccccc1S2`, the “activity change, negative = displacement” value was -13.2% (inactive).
In the case of `CN1CCN(c2oc(-c3ccc(COc4ccc(Cl)cc4)o3)nc2C#N)CC1`, the “activity change, negative = displacement” value is reported as -7.72% (inactive).
`O=C(NCC(c1cccnc1)N1CCc2ccccc21)c1cccc(C(F)(F)F)c1` (configuration not stated) was tested, and the “activity change, negative = displacement” value was -10% (inactive).
In the case of `Cc1c(NC(=S)NCc2ccc(F)cc2)cccc1[N+](=O)[O-]`, the “activity change, negative = displacement” value is reported as -8.7% (inactive).
In the case of `CCCCN(CC)C(=O)c1c[nH]c2ccc(S(=O)(=O)Nc3cccc(OC)c3)cc2c1=O`, the “activity change, negative = displacement” value is reported as -15.8% (inactive).
`CCOCCc1nn2c(=O)cc(COC(=O)CNC(=O)c3ccc(C(C)(C)C)cc3)nc2s1` was tested, and the “activity change, negative = displacement” value was -16.9% (inactive).
With `Cc1cc(=O)[nH]c(SCC(=O)N2c3ccccc3CC2C)n1` (configuration not stated) the Potency was 14.1 µM (active).
For `COc1ccc(-c2cccc(NS(=O)(=O)c3cc(C)c(OC)c(C)c3C)c2)nn1`, the “activity change, negative = displacement” value was -14.2% (inactive).
`COc1ccc2c(c1)CCc1c(C(=O)Nc3cc(C)ccc3O)noc1-2` was tested, and the “activity change, negative = displacement” value was -8.63% (inactive).
`O=C(O)c1ccccc1-c1ccccc1C(=O)NCCc1ccccc1` was tested, and the “activity change, negative = displacement” value was -2.83% (inactive).
With `CC(Nc1ccc(-c2nc(-c3ccco3)no2)cc1[N+](=O)[O-])c1ccccc1` (configuration not stated) the “activity change, negative = displacement” value was -15.1% (inactive).
For `Cc1cccc(N2CCN(c3ccc(C(=O)O)cc3NC(=O)c3ccccc3F)CC2C)c1` (configuration not stated), the “activity change, negative = displacement” value was -15.5% (inactive).
With `CCOc1ccc(NC(=O)c2c(NC(=O)Cc3ccccc3)sc3c2CCCCC3)cc1` the “activity change, negative = displacement” value was -5.25% (inactive).
In the case of `COc1cc(OC)c(NC(=O)N2CC3CCCN3c3ccccc32)cc1Cl` (configuration not stated), the “activity change, negative = displacement” value is reported as -13.5% (inactive).
In the case of `O=C(NCc1ccc(F)cc1)c1ccc(Cn2c(SCc3ccc(F)cc3)nc3cccnc32)cc1`, the “activity change, negative = displacement” value is reported as -5.12% (inactive).
`Cc1ccccc1CNC(=O)C(=O)NCC(c1cccs1)S(=O)(=O)c1cccs1` (configuration not stated) was tested, and the “activity change, negative = displacement” value was 46.9% (inactive).
In the case of `Cc1cccc(C(=O)Nc2ccc(S(=O)(=O)N3CCCCC3c3cccnc3)cc2)c1` (configuration not stated), the “activity change, negative = displacement” value is reported as 8.01% (inactive).
In the case of `CCCCc1nn2c(=O)cc(COC(=O)c3ccc(NC(=O)c4ccccc4C)cc3)nc2s1`, the “activity change, negative = displacement” value is reported as -0.216% (inactive).
With `CC(=O)N1CCCc2cc(S(=O)(=O)N3CCC(C(=O)NCc4ccc(C)cc4)CC3)ccc21` the “activity change, negative = displacement” value was -10.5% (inactive).
For `COc1ccc(Nc2ncc3c(n2)CCN(C(=O)OC(C)(C)C)C3)cc1`, the “activity change, negative = displacement” value was -0.4% (inactive).
With `Cc1ccc2occ(/C=N/NC(=O)c3ccccc3C)c(=O)c2c1` the Potency was 25.1 µM (active).
`COc1ccc(N2CCN(S(=O)(=O)c3ccc(-c4coc(C)n4)cc3)CC2)cc1` was tested, and the “activity change, negative = displacement” value was -0.187% (inactive).
In the case of `c1ccc2c(NC3C4CC5CC(C4)CC3C5)nc(N3CCOCC3)nc2c1` (configuration not stated), the “activity change, negative = displacement” value is reported as 89.7% (inactive).
For `COc1ccc(-c2noc(-c3ccc(N4CCN(c5ccccc5)CC4)c([N+](=O)[O-])c3)n2)cc1OC`, the “activity change, negative = displacement” value was -8.01% (inactive).
With `Cc1nn(C(C)C(=O)NCCc2ccccc2)c(=O)c2c1sc1ccccc12` (configuration not stated) the “activity change, negative = displacement” value was 78.3% (inactive).
In the case of `Cc1cccc2nc(-c3ccc(Cl)s3)c(Nc3ccc4c(c3)OCCO4)n12`, the “activity change, negative = displacement” value is reported as 58.8% (inactive).
With `O=C(NCCNc1ccccc1[N+](=O)[O-])c1ccccc1F` the “activity change, negative = displacement” value was -17.2% (inactive).
In the case of `Cc1nc2nc(NCc3cccc(Br)c3)[nH]n2c(=O)c1Cc1ccccc1`, the “activity change, negative = displacement” value is reported as -2.1% (inactive).
In the case of `CCOC(=O)c1ccc(CN(Cc2ccccc2)S(=O)(=O)c2ccc(Cl)cc2)cc1`, the “activity change, negative = displacement” value is reported as 52.1% (inactive).
With `CCOC(=O)c1cnc2c(C)cc(C)cc2c1Nc1ccc(N2CCOCC2)cc1` the “activity change, negative = displacement” value was -13.5% (inactive).
For `O=C(CSc1nc(-c2cccc(F)c2)[nH]c1-c1ccccc1)Nc1ccc2c(c1)OCO2`, the “activity change, negative = displacement” value was 37.9% (inactive).
For `Cc1cc(F)ccc1NC1(c2ccccc2)C(=O)c2ccccc2C1=O`, the “activity change, negative = displacement” value was -6.15% (inactive).
In the case of `Cc1ccc(-n2ncc3c(NCCCn4ccnc4)ncnc32)cc1Cl`, the “activity change, negative = displacement” value is reported as -2.7% (inactive).
For `COc1ccc(Nc2cc(C(=O)NCCCN(C)c3ccccc3)c3ccccc3n2)c(OC)c1`, the “activity change, negative = displacement” value was 50% (inactive).
`Cc1c(-c2nsc(NC(=O)c3cccc(Cl)c3)n2)nnn1-c1ccccc1C(F)(F)F` was tested, and the “activity change, negative = displacement” value was -23.3% (inactive).
With `CCc1ccc(NC(=O)c2cc3c(=O)n(Cc4cccnc4)ccc3nc2C)cc1` the “activity change, negative = displacement” value was -2.71% (inactive).
`COc1ccc(C)cc1NC(=O)COCc1cc(-c2cccs2)on1` was tested, and the “activity change, negative = displacement” value was 3.35% (inactive).
In the case of `Cc1cccc(C(=O)Nc2ccc(-c3nc4ccccc4s3)c(C)c2)c1`, the “activity change, negative = displacement” value is reported as -9.88% (inactive).
With `COc1ccc(-n2ccn(CC(=O)Nc3ccc(C)c(C)c3)c(=O)c2=O)cc1OC` the “activity change, negative = displacement” value was -4.83% (inactive).
For `NC(=O)Nc1ccccc1C(=O)NCCc1ccccc1`, the “activity change, negative = displacement” value was 6.37% (inactive).
`CCOc1ccc(NC(=O)CCc2c(C)nn(-c3ccc(N4CCCC4)nn3)c2C)cc1` was tested, and the “activity change, negative = displacement” value was 42.2% (inactive).
In the case of `CCN(CC)S(=O)(=O)c1nnc(NC(=O)COc2ccccc2Cl)s1`, the “activity change, negative = displacement” value is reported as -19.9% (inactive).
